Hits are enriched below; roughly 6.7% of the tested compounds scored in any of these assays.
Pf Dd2 inh: P. falciparum Dd2 growth inhibition; activity change, % at 10 µM; hit rate 2.3% among 94,000; SYBR Green, 72 h; active compounds read low; in the data active = activity change below about -80%; inconclusive = no clear call, values can overlap the other calls
T cruzi growth-1: inhibitors of T. cruzi proliferation | hit rate 5.9% among 77,000 | inhibition, % at 8.34 µM | T. cruzi beta-gal in NIH3T3, GalScreen luminescence, 90 h;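 active = mean inhibition above about 93%, with at least 55% of replicates each passing it, limit read from the data, passing the limit was not always enough; inconclusive = only one of those two conditions holds; inactive = neither condition holds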
C diff HTS: inhibitors of Clostridium difficile growth; Clostridium difficile clinical isolate growth, OD600, 24 h; active compounds read low; growth activity, negative = inhibition, % at 16 µg/mL (by protocol); hit rate 0.25% among 86,000; AID 1259249;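 active = mean growth activity at or below -80% and every replicate also at or below -80%; inconclusive = mean at or below -80% but some replicate above -80%; inactive = mean growth activity above -80%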
T cruzi growth-2: Trypanosoma cruzi proliferation inhibition | shares compounds with T cruzi growth-1 | T. cruzi beta-gal in NIH3T3, GalScreen luminescence, 90 h | inhibition, % at 8.35 µM | hit rate 72% among 5,600;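 active = mean replicate inhibition above about 95% and at least 55% of replicates individually reaching it, limit read from the data; inconclusive = only one of the two criteria is met; inactive = neither criterion is met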
T cruzi growth-3: Trypanosoma cruzi proliferation inhibition; shares compounds with T cruzi growth-1; T. cruzi beta-gal in NIH3T3, GalScreen luminescence, 90 h; inhibition, % at 2.09 µM; hit rate 21% among 5,600; AID 651740;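 active = mean inhibition above about 95%, with at least 55% of replicates also reaching it, limit read from the data; inconclusive = meets just one of the two conditions; inactive = meets neither condition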
3T3 cytotox: kills mouse NIH/3T3 fibroblasts. NIH/3T3 viability, CellTiter-Glo ATP luminescence, 90 h. AID 651742. cytotoxicity (signal decrease), % at 8.35 µM. hit rate 14% among 5,600. shares compounds with T cruzi growth-1;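 active = mean signal decrease across replicates above about 35% based on untreated-well scatter, with enough replicates individually passing, limit read from the data; inconclusive = no rule stated though some were filed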
NIH3T3 tox 2: kills mouse NIH/3T3 fibroblasts; shares compounds with T cruzi growth-1; NIH/3T3 viability, CellTiter-Glo ATP luminescence, 90 h; inhibition, % at 24.9 µM; hit rate 56% among 5,600; AID 651744;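 active = mean loss of cell viability signal at or above a set limit, and enough replicates individually reaching it; inconclusive = meets only the mean limit or only the replicate share; inactive = meets neither condition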
Of the large screens only hits and unclear results are named; the others gave an inactive call (follow-up assays come after a bar, where shown); ! = not active in a repeat.

Cc1ccccc1S(=O)(=O)N1CC[C@@H]2[C@H](CO)Nc3ccc(-c4ccccc4)cc3[C@@H]21	T cruzi growth-1 107 | T cruzi growth-2 102 | T cruzi growth-3 inconclusive | 3T3 cytotox inactive | NIH3T3 tox 2 104
C[C@H](CO)N1C[C@H](C)[C@H](CN(C)C(=O)Nc2cccc3ccccc23)Oc2ncc(-c3cccc(C(F)(F)F)c3)cc2C1=O	T cruzi growth-1 107.2 (no result: C diff HTS) | T cruzi growth-2 100.1 | T cruzi growth-3 inactive | 3T3 cytotox 44.2 | NIH3T3 tox 2 103.9
CN1[C@@H]2Cn3c(ccc(-c4ccncc4)c3=O)[C@H]1[C@@H](C(=O)NCC1CCCCC1)[C@@H]2CO	none
C[C@@H]1CN([C@H](C)CO)S(=O)(=O)c2ccc(C3=CCCC3)cc2O[C@@H]1CN(C)Cc1cncnc1	none
C[C@H]1CCCCO[C@H](CN(C)C(=O)C2CCCCC2)[C@@H](C)CN([C@@H](C)CO)C(=O)c2cc(NS(=O)(=O)c3ccc(Cl)cc3)ccc2O1	T cruzi growth-1 inconclusive | T cruzi growth-2 104 | T cruzi growth-3 inactive | 3T3 cytotox inactive | NIH3T3 tox 2 99
COc1ccc2c3c([nH]c2c1)[C@H](CO)N(C(=O)C1CCCC1)CC31CCN(S(C)(=O)=O)CC1	none (no result: T cruzi growth-1)
CN1C(=O)c2cc(NC(=O)c3ccc(F)cc3)ccc2OC[C@@H]2O[C@@H](CC(=O)O)CC[C@H]21	none
COc1ccc(NC(=O)N(C)C[C@@H]2OCCCC[C@@H](C)Oc3ccc(NC(=O)Nc4ccc(C(F)(F)F)cc4)cc3C(=O)N([C@H](C)CO)C[C@H]2C)cc1	none
CN1C(=O)c2cc(NC(=O)C3CCC3)ccc2OC[C@H]2O[C@@H](CC(=O)NCC3CCCCC3)CC[C@H]21	none (no result: T cruzi growth-1)
Cc1ccccc1-c1ccc2c(c1)O[C@H](CN(C)C(=O)c1ccccn1)[C@H](C)CN([C@@H](C)CO)S2(=O)=O	none (no result: T cruzi growth-1)
C[C@@H]1CCCCO[C@@H](CN(C)S(=O)(=O)c2ccc(Cl)cc2)[C@H](C)CN([C@@H](C)CO)C(=O)c2cc(NS(=O)(=O)c3ccccc3)ccc2O1	none (no result: T cruzi growth-1)
CC(C)CC#Cc1cnc2c(c1)C(=O)N([C@H](C)CO)C[C@H](C)[C@@H](CN(C)C(=O)c1ccc(F)cc1)O2	none
C[C@H]1CN([C@@H](C)CO)S(=O)(=O)c2ccc(C3=CCCC3)cc2O[C@H]1CN(C)Cc1ccncc1	T cruzi growth-1 105 | T cruzi growth-2 102 | T cruzi growth-3 inactive | 3T3 cytotox inactive | NIH3T3 tox 2 31
C[C@@H]1CN([C@@H](C)CO)S(=O)(=O)c2ccc(C#CC3CC3)cc2O[C@H]1CN(C)CC1CCOCC1	T cruzi growth-1 109 | T cruzi growth-2 inactive | T cruzi growth-3 inactive | 3T3 cytotox 65 | NIH3T3 tox 2 89
Cc1ccc(S(=O)(=O)Nc2ccc3c(c2)C(=O)N([C@H](C)CO)C[C@H](C)[C@@H](CN(C)S(=O)(=O)c2ccc(F)cc2)OCCCC[C@H](C)O3)cc1	none (no result: T cruzi growth-1)
C[C@@H]1CCCCO[C@H](CN(C)S(=O)(=O)c2ccc(Cl)cc2)[C@H](C)CN([C@H](C)CO)C(=O)c2cc(NS(=O)(=O)c3ccc(F)cc3)ccc2O1	none
C[C@H]1CN([C@@H](C)CO)C(=O)c2cc(Br)cnc2O[C@@H]1CN(C)C(=O)Nc1ccccc1	none
C[C@@H]1CCCCO[C@H](CN(C)S(=O)(=O)c2ccccc2)[C@H](C)CN([C@@H](C)CO)C(=O)c2cc(NC(=O)Nc3ccc(F)cc3)ccc2O1	T cruzi growth-1 105 | T cruzi growth-2 109 | T cruzi growth-3 inactive | 3T3 cytotox inactive | NIH3T3 tox 2 inactive
C[C@@H]1CCCCO[C@@H](CN(C)C(=O)Nc2ccc(F)cc2)[C@H](C)CN([C@@H](C)CO)C(=O)c2cc(NC(=O)Nc3ccc(C(F)(F)F)cc3)ccc2O1	T cruzi growth-1 95 | T cruzi growth-2 105 | T cruzi growth-3 104 | 3T3 cytotox inactive | NIH3T3 tox 2 inactive
CCNC(=O)C[C@H]1CC[C@@H]2[C@H](COc3ccc(NC(=O)Nc4ccc(F)cc4)cc3C(=O)N2C)O1	none
C[C@H]1CN([C@@H](C)CO)C(=O)c2c(c3ccccc3n2C)-c2ccccc2CO[C@H]1CN(C)Cc1cccc(C(=O)O)c1	none
CCc1cnc(N2[C@@H](C#N)[C@@H](c3ccc(C#CCC4CCCC4)cc3)[C@@H]2CO)s1	T cruzi growth-1 97 | T cruzi growth-2 99 | T cruzi growth-3 111 | 3T3 cytotox inactive | NIH3T3 tox 2 104
O=C(Nc1ccccc1F)N[C@@H]1CC[C@@H](CCNC(=O)C2CCC2)O[C@H]1CO	none (no result: T cruzi growth-1)
COc1cccc(CNC(=O)C[C@H]2C=C[C@H](NC(=O)C3CC3)[C@@H](CO)O2)c1	none (no result: T cruzi growth-1)
O=C(Nc1cccc(F)c1)N1CCCCN2[C@H](CO)[C@@H](c3ccc(C#CC4CC4)cc3)[C@@H]2C1	T cruzi growth-1 110.4 | T cruzi growth-2 105.8 | T cruzi growth-3 104.5 | 3T3 cytotox inactive | NIH3T3 tox 2 103.7
OC[C@H]1[C@H](c2ccc(C#CC3CC3)cc2)[C@H]2CN(CCC(F)(F)F)CCCCN21	T cruzi growth-1 98.4 | T cruzi growth-2 110.6 | T cruzi growth-3 inactive | 3T3 cytotox inactive | NIH3T3 tox 2 105.9
C[C@H]1CCCCO[C@H](CN(C)S(=O)(=O)c2ccc(F)cc2)[C@@H](C)CN([C@@H](C)CO)C(=O)c2cc(NC(=O)c3ccccc3)ccc2O1	none (no result: T cruzi growth-1)
C[C@H]1CN([C@@H](C)CO)S(=O)(=O)c2ccc(Br)cc2O[C@@H]1CN(C)Cc1ccccc1	T cruzi growth-1 97! | T cruzi growth-2 100 | T cruzi growth-3 inactive | 3T3 cytotox inconclusive | NIH3T3 tox 2 107
N#C[C@@H]1[C@H](c2ccc(C#CCC3CCCC3)cc2)[C@@H](CO)N1C(=O)CN1CCOCC1	T cruzi growth-1 101.4 | T cruzi growth-2 106.4 | T cruzi growth-3 inactive | 3T3 cytotox inactive | NIH3T3 tox 2 82.0
C[C@H](CO)N1C[C@H](C)[C@H](CN(C)Cc2ccc(-c3ccccc3)cc2)Oc2ccc(NS(=O)(=O)c3ccc(Cl)cc3)cc2C1=O	T cruzi growth-1 112 | T cruzi growth-2 104 | T cruzi growth-3 inactive | 3T3 cytotox inactive | NIH3T3 tox 2 103
C[C@@H]1CN([C@H](C)CO)S(=O)(=O)c2ccc(/C=C/c3ccccc3)cc2O[C@H]1CN(C)C	none
CC(C)CC#Cc1ccc2c(c1)O[C@H](CN(C)C(=O)CN(C)C)[C@@H](C)CN([C@H](C)CO)S2(=O)=O	none
COCC(=O)Nc1ccc2c(c1)C(=O)N(C)C[C@@H](OC)[C@H](C)CN(Cc1cccc(F)c1)[C@@H](C)CO2	none (no result: C diff HTS)
CCC(=O)NC[C@H]1[C@H](c2ccc(C3=CCCC3)cc2)[C@H](CO)N1C(=O)C1CC1	none
Cc1ccc(S(=O)(=O)Nc2ccc3c(c2)C(=O)N([C@H](C)CO)C[C@@H](C)[C@H](CN(C)Cc2ccc4c(c2)OCO4)OCCCC[C@@H](C)O3)cc1	T cruzi growth-1 102 | T cruzi growth-2 108 | T cruzi growth-3 inactive | 3T3 cytotox inactive | NIH3T3 tox 2 82
C[C@@H]1CN([C@@H](C)CO)C(=O)Cc2cc(NC(=O)Nc3ccc4c(c3)OCO4)ccc2O[C@H]1CN(C)Cc1ccc(Cl)c(Cl)c1	none

Screening results as filed in PubChem.
